D3 antag: blocks the human D3 dopamine receptor. P35462. D3R cells, DiscoveRx beta-arrestin luminescence, antagonist mode; hits give low values. max response, negative = inhibition, %. 2.5% of 360,000 active. AID 652054; in the data active = max response below about -50%; inconclusive = no clear call, values can overlap the other calls; also: % is scaled to controls: 0 for no effect and ±100 for the full control effect
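Cells expressing the human receptor were seeded at 1500 cells/well, incubated overnight at 37 degrees C in 5% CO2, then exposed to library compounds with dopamine controls for 90 minutes at 37 degrees C before luminescent detection.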
D3 ag: activates the human D3 dopamine receptor | P35462 | AID 652048 | max activation, % | D3R DiscoveRx beta-arrestin cells, luminescence, 90 min | 0.58% of 410,000 active; in the data active = max activation above about 30%; also: 0% is about no effect
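Cells at 1500/well, incubated overnight, then treated with pinned compounds (dopamine as control) for 90 min at 37 degrees C. DiscoveRx reagent added for 30 - 60 minutes at room temperature; luminescence read.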
RGS4 inhibitor: inhibitors of human regulator of G protein signaling 4 | P49798 | AID 504845 | Potency, µM (titrated, usually from 114 µM), for inactives: at the top dose activity change, negative = inhibition, actives largely listed as inhibitors | Transcreener GDP fluorescence polarization, RGS4-accelerated GTP hydrolysis | 0.039% of 390,000 active; also: potency is read from the fitted curve at half-maximal effect; % is scaled to controls: 0 for no effect and ±100 for the full control effect; nearly all actives have a fitted effect of over 75% in size
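MLSMR compounds (23 nl, pin-transferred) preincubated 10 min at room temperature with a 500nM (2x) first reagent, then RGS4 at 900nM (2x) plus Transcreener GDP mix added; fluorescence polarization (620/688 nm) read before and after 90 min at 30 °C.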
B2AR arrestin: recruits beta-arrestin to the human beta2-adrenergic receptor. P07550. beta-arrestin recruitment to beta2AR, cell-based reporter. Potency, µM (titrated, usually from 46.1 µM), inactives show top-dose activation, hits mostly activators. 0.02% of 330,000 active;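 also: potency is read from the fitted curve at half-maximal effect; 0% = DMSO controls and full agonism = EC100 isoproterenol or metaproterenol; nearly all actives have a fitted effect of over 65% in size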
BRCA1 expr up: activators of BRCA1 expression | MCF7-BRCA1-FFLuc reporter, luminescence, 48 h; response scale: scaled: vehicle 0%, 10 µM genistein 100% | Potency, µM (highest dose often 46.1 µM), for inactives: at the top dose activation, hits mostly activators | 1.1% of 380,000 active; also: potency is read from the fitted curve at half-maximal effect; nearly all actives have a fitted effect of over 80% in size
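Luminescence from a BRCA1-driven firefly luciferase in MCF7 cells was read after 48 h compound exposure at 37 C. Data normalized against DMSO and a 10microM genistein activation control, then curve-fitted across the titration.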
PTHR1 ag: PTHR1 (human) receptor agonism; Q03431; HEK293 GP2 PTHR1 cells, GloSensor cAMP luminescence, 1 h; Potency, µM (top dose mostly 115 µM), inactives show at the highest dose activation, actives largely listed as activators; 0.075% of 410,000 active; also: potency is read from the fitted curve at half-maximal effect; nearly all actives have a fitted effect of over 55% in size
Target sequence (Q03431 whole entry, looked up): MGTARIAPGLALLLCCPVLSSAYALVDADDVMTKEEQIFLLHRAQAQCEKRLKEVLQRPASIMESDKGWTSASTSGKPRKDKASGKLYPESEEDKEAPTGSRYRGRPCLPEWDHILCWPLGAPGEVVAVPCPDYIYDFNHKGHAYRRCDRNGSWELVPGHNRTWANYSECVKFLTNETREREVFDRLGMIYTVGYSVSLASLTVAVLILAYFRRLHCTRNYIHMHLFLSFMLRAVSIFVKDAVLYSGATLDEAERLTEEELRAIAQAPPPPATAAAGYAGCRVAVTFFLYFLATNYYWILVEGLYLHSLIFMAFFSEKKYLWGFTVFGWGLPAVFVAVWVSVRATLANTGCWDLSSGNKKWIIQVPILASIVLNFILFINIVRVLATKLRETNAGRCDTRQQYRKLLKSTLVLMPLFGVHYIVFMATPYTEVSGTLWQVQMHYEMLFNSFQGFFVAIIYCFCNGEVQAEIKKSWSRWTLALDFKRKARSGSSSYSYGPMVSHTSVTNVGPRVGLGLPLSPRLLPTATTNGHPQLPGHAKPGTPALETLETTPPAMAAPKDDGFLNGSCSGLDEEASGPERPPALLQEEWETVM
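HEK-293-derived GP2 cells expressing PTHR1 and a GloSensor cAMP reporter, 3,000/well, plated overnight, given luciferin plus IBMX (each 0.5 mM as added) for 1 h at 37 °C, then compound for 1 h at 37 °C. Luminescence was read after 15 min at room temperature.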
Active calls of the source: *; i = inactive; ? = inconclusive; nt = no result shown; [ ] = another dose, or the depositor's remark. This is a sample that favours compounds with a hit; in the whole collection about 3.7% have one here. Unless noted, calls follow the shape of the dose curve; as a rule, active = well fitted curve in the direction sought with a large enough effect; inconclusive = small, poorly fitted or top-dose-only effect, or another doubt; inactive = no such curve, though single readings can be large; an effect the other way counts as inactive or inconclusive.

SMILES	D3 antag	D3 ag	RGS4 inhibitor	B2AR arrestin	BRCA1 expr up	PTHR1 ag
O=c1oc2cc(Cl)ccc2n1CSc1nc2ccccc2s1	0	-1	-11%	-1%	7.9µM*	-2%[57.5 µM]
CC1(Oc2cccc(C#N)c2)CCN(Cc2csc3ccccc23)C1 (stereo not given)	-81*	-25	nt	nt	0%	6%
Cc1cc(OCCOCCN(C)C)ccc1Cl	0	-7	-14%	-2%	-1%	i
CCOC(=O)c1c(NC(=O)COc2ccc(CC)cc2)sc2c1CCCC2	nt	7	-15%	nt	-5%	i
Cc1oc(-c2cccc(F)c2)nc1CN1CCCN(C(=O)c2ccco2)CC1	-62*	-17	12%	0%	-31%	i
C[C@H](NC(=O)c1nc[nH]c1C(=O)N(C)CCO)c1ccccc1	0	-10	nt	nt	20%	0%
OC(COc1ccc(Cl)cc1Cl)CN1CCc2ccccc2C1 (stereo not given)	-103*	-11	6%	0%	4%	i
O=C(c1nc2ccccn2c1CNCCCn1ncc2ccccc21)N1CCCC1	-12	-26	8%	-1%	5%	i
CCCCC/C=C\C/C=C\CCCCCCCC(=O)O[C@@H](CO)COC(=O)CCCCCCCCCCCCCCCCC	nt	nt	2.7µM*	nt	nt	nt
O=c1n(Cc2ccccc2)c(O)c2n1Cc1ccccc1N=C2c1ccc(C(F)(F)F)cc1	22	0	nt	nt	-11%	-23%
O=C(O)c1cnn2c(-c3ccc(F)cc3)ccnc12	20	1	-6%	0%	0%	i
COc1cc(NC(=O)CSc2ncc3c(n2)-c2ccc(Cl)cc2N(Cc2ccccc2)S3(=O)=O)cc(OC)c1	nt	-19	-21%	nt	0%	-33%
C=CCNCCCOc1ccc(Cl)cc1C(C)(C)C	13	-18	6%	-1%	-7%	i
c1ccc(-c2cn(CC3CCCCC3)nn2)cc1	-18	-2	0%	0%	5.6µM*	i
COc1ccc(C(=O)CC(=O)c2ccccc2)cc1	-11	-9	-26%	nt	7.9µM*	-21%
CC1=CN2C(=N)/C(=C/c3ccc([N+](=O)[O-])o3)C(=O)N=C2S1	-13	-3	?	0%	-94%	-1%
CC(C)Cn1c([N+](=O)[O-])nc2c1c(=O)[nH]c(=O)n2C	-13	-10	-2%	-1%	-74%	-2%
CC1(C(=O)NS(=O)(=O)c2cccc(F)c2)CCN1C(=O)CCC1CCCC1 (stereo not given)	-19	-2	nt	nt	8%	i
COc1cccc(C2NC(C)(C(=O)O)C3C(=O)N(C(C)C)C(=O)C23)c1O (stereo not given)	-53*	4	24%	0%	0%	8%
CC(Sc1ncc(C(F)(F)F)cc1Cl)C(=O)NCC1CCCO1 (stereo not given)	-17	-5	15%	0%	0%	-24%
Cc1ccc(-c2nc3ccccc3o2)cc1NC(=O)Cc1ccc(Cl)cc1	nt	2	-29%	nt	nt	-8%
COC(=O)c1ccc(N)c(N=CC2=C(O)CC(C)(C)CC2=O)c1	-51*	-8	1%	4%	65%	i
COc1ccc(N2CCN(CC(O)COc3ccccc3[N+](=O)[O-])CC2)cc1 (stereo not given)	-54*	-12	-37%	0%	-19%	-1%
CCc1nc2ccc(C(=O)NCCCn3ccnc3)cn2c1N(C)Cc1ccc(Cl)cc1	9	3	nt	nt	4%	i
CC(=O)Nc1ccc(Sc2ccc([N+](=O)[O-])o2)cc1	-74*	-26	-34%	nt	-96%	-20%
SMILES	D3 antag	D3 ag	RGS4 inhibitor	B2AR arrestin	BRCA1 expr up	PTHR1 ag
COc1ccc(N2CCN(Cc3cc(=O)oc4cc5c(cc34)CCCC5)CC2)cc1	13	-3	-19%	0%	-10%	-23%[57.5 µM]
COc1ccc(C2=NN(c3ccccc3)C(c3ccc(OC)c(OC)c3)C2)cc1 (stereo not given)	-4	-4	16%	0%	10µM*	-58%
O=C(NCCCN1CCOCC1)c1cc(S(=O)(=O)N2CCCCC2)ccc1Cl	5	-1	nt	nt	-13%	i
CCOC(=O)/C(=C/c1ccc(OC(F)F)cc1)C1=Nn2c(nnc2-c2ccc(Cl)cc2)SC1	-62*	-17	?	nt	-100%	-31%
Cc1ccc(C(=O)CC(=O)c2cccc(F)c2)c(O)c1	-62*	-3	14%[56.9 µM]	0%	-50%	-4%[57.5 µM]
COCCn1c(=O)[nH]c2cc(C(=O)NCc3ccccc3)ccc2c1=O	7	-5	6%	0%	-7%	-25%
CCOc1ccc(S(=O)(=O)n2c([N+](=O)[O-])cnc2C)c(C)c1C	1	1	15%	0%	-8%	-19%
CCN(CCn1cccn1)C(=O)CCc1nnc(CCCc2ccccc2)o1	3	4	1%	0%	13µM*	-8%
CSc1nc(=O)n(-c2ccccc2)c(C)c1C(C)=O	17	34*	6%	0%	9%	-12%[57.5 µM]
COc1ccc(C2C(C#N)=C(N)Oc3n[nH]c(C)c32)cc1Cn1nnc2ccccc21 (stereo not given)	-62*	-1	-47%	-1%	-2%	-11%[57.5 µM]
COc1ccc(NC(=O)CCN2CCOCC2)c(OC)c1	3	0	-2%	-1%	-27%	-15%
CN(C)S(=O)(=O)c1cccc(NC(=O)c2ccccc2SCC(=O)N2CCCC2)c1	63	3	nt	nt	23%	-19%
CCOC(=O)CNC(=O)c1ccccc1	16	4	-12%	0%	4%	i
COc1cc(OC)c(NS(=O)(=O)c2cccc(C(=O)OCC(=O)NCC3CCCO3)c2)cc1Cl (stereo not given)	0	3	-11%	0%	-21%	-11%
COC(=O)c1sccc1NC(=O)c1cc(C)on1	-53*	-10	12%	0%	-36%	-2%
c1ccc(C(c2ccccc2)c2noc(CN3CCC(c4ccncc4)CC3)n2)cc1	-22	52*	17%	0%	8%	-11%
Cc1ccc(S(=O)(=O)c2ccc([N+](=O)[O-])o2)cc1	-111*	-38	?	nt	-96%	-37%
CCC[C@@H]1C[C@@H](C(=O)N[C@@H]([C@H]2O[C@H](SC)[C@H](O)[C@@H](O)[C@H]2O)[C@H](C)Cl)N(C)C1	nt	-13	nt	nt	nt	nt
C/C(=N/NC(=O)CN1CCN(S(=O)(=O)c2ccc(C)cc2)CC1)c1cccc(O)c1	1	6	43%[11.4 µM]	0%	7%	-7%
COc1ccc(CN2CCC(C(=O)NC(C)c3cccc4ccccc34)CC2)cc1 (stereo not given)	?	-10	nt	nt	0%	-16%
COc1ccc(CCNC(=O)CCC(=O)Nc2ccc3nc(N4CCN(C)CC4)cc(C)c3c2)cc1OC	0	-4	-12%	0%	3%	?
CCc1nc2c(OCCn3cccc3)cccn2c1N(C=O)Cc1ccc(OC)cc1	-11	-6	nt	nt	20%	-9%

Screens from PubChem.
